Source: ChEMBL document CHEMBL3988442, “University of Dundee, Small-Polar-MMV Screening Library” (2021)
The whole screen tested about 48,000 compounds, of which about 13,000 (27%) showed an effect of 50% or more. Some of the results follow.

Each compound was assayed on Wolbachia pipientis (assay: Anti-Wolbachia Cell-Based Screen). Settings: 5 µM.
Assay type: functional
Parameters: scale not given: in the data most compounds retested in dose-response had high values

SMILES	Percent Effect [%]
Cc1ccc(CNC(c2cccc(F)c2)c2nccn2C)o1.Cl (stereo not drawn)	-1.716
CN(Cc1ccc2c(c1)OCO2)Cc1nc2c(cnn2C)c(=O)[nH]1	5.823
COCCN1CCN(Cc2noc(C3CC3)n2)CC1C (stereo not drawn)	-13.95
COCCN(C)CC1CCCN1S(=O)(=O)c1cccc(F)c1F (stereo not drawn)	-7.612
O=C1CSc2ccccc2N1Cc1noc(C2CCCO2)n1 (stereo not drawn)	108.8
CC(C)(C)C(=O)N1CCCc2c(cnn2-c2ccccc2)C1	70.74
Cc1n[nH]c(CN2CCN(CC3CC3)[C@@H]3CS(=O)(=O)C[C@@H]32)n1	6.272
COc1ccc(-n2nnc(C(=O)NC(C)C)c2C2CC2)cc1	16.07
Cc1nn(C)cc1C1=NS(=O)(=O)N(C)C(C(=O)Nc2ccc(Br)cc2)=C1	160.2
Cc1noc2ncc(C(=O)N3CCCC3c3ccncc3)cc12 (stereo not drawn)	1.131
Cc1c[nH]c(CN(C)C(=O)c2cccc(CCC(C)(C)O)c2)n1	-0.9219
CCc1ccc(OCCN(C)C(=O)c2ccncc2Cl)cc1	-12.28
c1cnc(N2C[C@H]3CCN(c4cccnc4)C[C@H]3C2)nc1	-4.407
CC(C)N(C)CC(=O)N1CCCC(c2ccc(C(=O)O)cc2)C1 (stereo not drawn)	-10.1
CC(C)(O)CN1CCN(C(=O)COCC2CC2)CC1	6.995
CSCCC(=O)N1CCC(c2nnc(CN(C)CCO)n2C)CC1	26.9
COCc1ccc(C(=O)N2CCCN(c3ccc(F)cc3)CC2)s1	-6.209
O=C(NCCc1csc(N2CCCC2)n1)N(C1CCCC1)C1CC1	-4.119
O=C(CCC(=O)N1CCCC1c1cccs1)N1CCc2sccc2C1 (stereo not drawn)	12.25
Cc1ccc([C@@H]2CN(C(=O)c3ccon3)C[C@H]2NC(=O)C2CC2)cc1	-0.9032
COCCn1cnc2c(F)cc(Br)cc2c1=O	109.9

SMILES	Percent Effect [%]
N#Cc1cccc(CN2CC3(CCCCN3c3cncnc3)CC2=O)c1.O=C(O)C(F)(F)F (stereo not drawn)	-19.74
COc1c(C2CCCN2C(=O)c2ccc(C#N)cc2)c(C)nn1C (stereo not drawn)	98.09
CCN(Cc1c(F)cccc1F)C(=O)c1ccncc1O	-5.979
CN(Cc1ccncc1)Cc1nccn1Cc1ccccc1	10.06
Cc1cccn2c(=O)cc(CN3CCCCC3Cn3cncn3)nc12 (stereo not drawn)	-0.6189
CCn1nc(C)c(CNC(=O)NCC(C)(O)c2ccsc2)c1C (stereo not drawn)	-9.413
O=C(C1CCOC1)N1CCC(OCc2ccccc2)CC1 (stereo not drawn)	104.9
Cc1ccc(C(=O)N2C[C@@H]3CC[C@H](C2)N(CC2CCC2)C3)s1	-1.222
CCN(CC)c1ncc2c(O)nc(C3CCNCC3)cc2n1	97.4
CC(=O)Nc1cccc(CNC(=O)N(C)Cc2ccccc2)c1	-8.333
Cc1cc(-c2cnc(N3CCCC3)nc2-c2ccc(C)s2)on1	81.04
CCN(Cc1ccoc1)Cc1nc(COC)no1	-32.73
Cc1nc(C(=O)N2CCCC(c3ccc4sc(N)nc4n3)C2)co1 (stereo not drawn)	130.6
CCS(=O)(=O)N1C[C@@H](c2cc(O)nc(C)n2)[C@H](c2ccccc2F)C1	95.46
O=C(NS(=O)(=O)Cc1ccc(F)cc1)C1CCc2ccccc21 (stereo not drawn)	9.1
CCc1ccccc1CNC(=O)CNC(=O)C(C)(C)C	-5.244
CN1CCN(Cc2cnc3n2CCN(C(=O)c2ccncc2)C3)CC1	9.234
Cc1ccc(C#N)c(N2CCC(c3nccn3CCN(C)C)CC2)n1	-3.51
COc1nn(C)c2c1CCCN(C(=O)c1cnccn1)C2	102.6
CSCCC(NC(=O)c1ccc2ccccc2n1)C(=O)O (stereo not drawn)	-5.769
O=C(CCNS(=O)(=O)c1ccccc1)N1CCOC(c2ccccc2)C1 (stereo not drawn)	1.988

SMILES	Percent Effect [%]
COc1cc(OC)cc(C(=O)NCc2nn(C)c3c2COCC3)c1	121.8
O=C(O)C(F)(F)F.O=C(c1ccco1)N1C[C@H]2CCCN(CC3CCOCC3)[C@H]2C1	-19.49
COCCn1ccc(NC(=O)Nc2ccncc2)n1	5.636
Cc1cc(C(=O)Nc2ccc(N3CCCC3)cn2)ccc1-n1cncn1	-6.985
Cc1noc(C)c1CN1C(=O)[C@H]2CC[C@@H]1CN(Cc1cccnc1N)C2	18.74
CCn1cnnc1C1CCN(C(=O)c2cnn(C(C)(C)C)c2)CC1	107
CN1C[C@@H](C(=O)NCC(F)(F)F)[C@@]2(CCc3ccccc3C(=O)N2)C1	103.7
N#Cc1ccc(CN(CC(N)=O)C2CCCC2)cc1	-1.161
Cc1ccc(C(=O)N2CCN3C[C@H](Oc4cncnc4)C[C@H]3C2)cn1	-3.915
Cc1cc(N(C)C)nc(N2CC(n3cccn3)C2)n1	-0.4027
CCc1nsc(NC2CC(=O)N(C3CC3)C2)n1 (stereo not drawn)	5.167
COCCOC(=O)N1C[C@H]2CC[C@@H]1CN(C1Cc3ccccc3C1)C2	9.586
Cc1occc1C(=O)NCC(O)c1ccc(Cl)s1 (stereo not drawn)	-1.514
Cn1cccc1CN1CCc2c(nc(-c3ccccn3)[nH]c2=O)C1	114.7
COCCn1ccc(NC(=O)Nc2ccc(C)cc2)n1	3.618
CCNC(=O)C(C)NC(=O)Nc1ccccc1Cl (stereo not drawn)	-14.58
CS(=O)(=O)N1C[C@@H]2CC[C@H](C1)N(Cc1ccsc1)C2	-3.691
CC(C)OCc1ccccc1CNC(=O)C(C)(C)C	99.75
CNC(=O)COc1c(F)cc(Br)cc1C(C)=O	112.4
Cc1cccc(NC2CCN(C(=O)Nc3cc(F)ccc3F)CC2)n1	100.1
c1csc(N2CCCN(Cc3nc(C4CC4)no3)CC2)n1	-5.415
